Results reported in PubChem BioAssay AID743167 (National Center for Advancing Translational Sciences (NCATS), 2013).
Values joined by “and” are separate entries in the source; they are usually repeats but may differ in a detail not shown here. Identical values can stand only once. Results filed as inconclusive are left out. Active and inactive are the calls of the source. Calls come from the whole dose curve; as a rule, active = well fitted activation curve with a large enough effect; inconclusive = small, poorly fitted or top-dose-only effect; inactive = flat fitted curve, though single readings scatter.

Assay: Extended Characterization of HPGD Inhibitors: PGE2 Assay in A549 Cells
Conditions: PGE2 HTRF level, 16 h
Description: The central role of HPGD is to inactivate prostaglandins such as prostaglandin E2 (PGE2) or prostaglandin D2 (PGD2). These prostaglandins are involved in a number of processes, including inflammation, differentiation, and cellular signaling, which makes HPGD an important target for pharmacological intervention. A number of prostaglandins of particular biological interest have been identified as substrates of HPGD. […] Over-production of PGE2 has been reported to promote tumor-associated neovascularization, cell proliferation, and tumor growth. […] In this orthogonal assay, we set out to measure if compounds were able to increase PGE2 production NIH Chemical Genomics Center [NCGC] NIH Molecular Libraries Probe Centers Network [MLPCN] MLPCN Grant: MH084681 Assay Submitter (PI): Structural Genomics Consortium
A549 cells, LNCaP cells or media were dispensed in 384-well plates (ProxiPlate-384 Plus, PerkinElmer, Shelton, CT) at 5,000 cells/9.9 uL/well using a CappAero384 multichannel pipette (Odense, Denmark). Separately on the plate, 10 uL of PGE2 calibration standards at a starting assay concentration of 5,000 pg/mL (1:2 dilution, 12-points, n = 1, prepared in media, Cisbio, Bedford, MA) were dispensed. Compounds (100 nL, final concentration range from 41.9 nM to 100 uM) were transferred using an ATS Acoustic Liquid Dispenser (EDC Biosystems, Fremont, CA). After being mixed using an automated liquid handler (CyBio, Jena, Germany), samples were incubated (37 deg C, 5% CO2, under a humidified atmosphere) for 16 hours. PGE2 labeled conjugates were added to each well, first 5 uL of PGE2-d2, followed by 5 uL of anti-PGE2-cryptate, centrifuged (1,500 rpm, 15 sec) and incubated (RT, protected from light) for 5 hours. Time-resolved fluorescence intensity (320 nm excitation, 615 and 665 nm emission) was measured using an Envision plate reader (PerkinElmer). Data was expressed as the ratio of 665 nm/615 nm emissions. Concentration (pg/mL) of samples were calculated from a 4-parameter logistic calibration curves of the PGE2 standards.
In the case of `COC(=O)[C@]12CCC(C)(C)C[C@H]1[C@H]1C(=O)C=C3[C@@]4(C)C=C(C#N)C(=O)C(C)(C)[C@@H]4CC[C@@]3(C)[C@]1(C)CC2`, the Potency is reported as 16.6 µM (active). With `Cc1cccc(-n2cnc3cc(C(=O)N4CCCC(C)C4)ccc32)c1` (centres undefined) the Potency was 9.35 µM (active). For `Cc1cc(-c2nnc3n2CCCCC3)c(C)n1-c1cccnc1`, the Potency was 1.87 µM (active). For `Cc1cc(-c2nnc3n2CCCCC3)c(C)n1-c1ccc(C(C)(C)C)cc1`, the Potency was 8.33 µM (active) and 13.2 µM (active).
